Screens deposited in PubChem BioAssay by Broad Institute.
EWS-Fli inh: EWS/Fli-driven NR0B1 reporter inhibitors, primary screen, A673 cells, NR0B1 luciferase, luminescence, MLPCN library; viability-normalised; inhibition, % at 12.6 µM; 0.67% of 350,000 active; AID 651661, 2012;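 active means mean inhibition of at least 50% after viability correction, with every replicate also passing that limit; inconclusive means mean reaches 50% but only one of two replicates passes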;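 further: firefly luciferase signal divided by Alamar Blue viability fluorescence both relative to DMSO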
PGC1a acetyl inh: inhibitors of PGC1a acetylation signal, primary screen, cell-based, U2OS, AlphaScreen, inhibitor mode. inhibition, % at 15.6 µM. AlphaScreen anti-acetyl-lysine; with virally co-expressed GCN5 acetyltransferase. 0.17% of 350,000 active;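 active means every replicate shows inhibition of at least 40%; inconclusive means mean inhibition at least 40% but some replicate below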;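 further: 0% = neutral control wells and 100% = positive control wells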
INS-1E GSIS act: GLuc luminescence reporter in INS-1E cells, primary screen for activators of glucose-dependent secretion of insulin. AID 743287, 2014. activation, % at 16.6 µM. 0.61% of 370,000 active. INS-1E GLuc reporter insulin secretion, 2-3 h;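 active means lowest replicate activation of at least 40%, so every replicate reaches that level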;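 further: 0% = median of neutral control wells and 100% = median of IBMX positive control wells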
PAX8 inh HTS: inhibitors of PAX8-driven TPO luciferase reporter, primary screen, RMG-I cells, single concentration. SteadyGlo, 24 h. inhibition, % at 12.6 µM. 1.2% of 360,000 active;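 active means mean replicate inhibition at least 60% with every replicate also reaching 60%; inconclusive means only one of the two criteria is met; inactive means mean below 60% and not all replicates reaching 60%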;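 further: luciferase light reporting Pax8 driven TPO promoter activity; plate controls were median of neutral control wells for no effect and mitoxantrone controls for full effect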
HIV Env fusion: inhibitors of HIV-1 Env-driven cell-cell fusion, primary screen, HeLa-JRFL effector, CEM21 target cells, luciferase; inhibition, % at 12.3 µM; 1.1% of 360,000 active;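 active means mean replicate inhibition score of at least 50 and every replicate individually at or above 50; inconclusive means only one of the two criteria met; inactive means mean below 50 and not all replicates reaching 50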;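 further: 0% = plate neutral controls and 100% = maraviroc near 300 nM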
CFTR F508del cor: F508del CFTR correction, initial screen, CFBE line, single point; CFBE cells, YFP halide quenching; stimulated with forskolin plus potentiator P3; % fluorescence drop versus neutral controls; activity (quench increase), % at 7.58 µM; 0.36% of 350,000 active;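 active means mean added fluorescence quench of at least 8% versus neutral control, with both replicates also reaching 8%; inconclusive means only one of the mean or replicate conditions met; inactive means mean below 8% and not both replicates reaching 8%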;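 further: cells transiently co-express mutant CFTR-F508del with the halide-sensitive YFP; corrector assay measuring rescue of mutant channel to the surface after 24 h compound exposure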
* hit, by the source's call; [ ] = dose if it differs, or a comment. Compounds with a hit are over-represented: about 2.7% of the library has one in this group of screens.

Results for CC(C)N=C(N)N=C(N)Nc1ccc(Cl)cc1 ?
EWS-Fli inh: -8.9; PGC1a acetyl inh: -37.2; PAX8 inh HTS: -11.3; CFTR F508del cor: -1.6

How did CO[C@@H]1CN(C)C(=O)c2cc(NC(=O)c3nc4ccccc4s3)ccc2OC[C@H](C)NC[C@H]1C do in these assays?
EWS-Fli inh: -21.9; PGC1a acetyl inh: -6.0; INS-1E GSIS act: 19.0; PAX8 inh HTS: 84.4*; CFTR F508del cor: -2.3

What do the screens show for `CC=Cc1ccc2n(c1=O)C[C@@H]1[C@@H](CO)[C@H](C(=O)NCCC)[C@H]2N1S(=O)(=O)c1cn(C)cn1` (mixture of isomers)?
EWS-Fli inh: -5.9; PGC1a acetyl inh: -11.6; INS-1E GSIS act: 5.4; PAX8 inh HTS: 3.3; CFTR F508del cor: -3.8

Results for COC(=O)c1sc2nc(C)cc(C)c2c1N ?
EWS-Fli inh: -15.4; PGC1a acetyl inh: 5.9; INS-1E GSIS act: 9.5; PAX8 inh HTS: -30.9; HIV Env fusion: 18.5; CFTR F508del cor: -0.9

What do the screens show for `C[C@@H]1CCCCO[C@@H](CN(C)Cc2ccccc2)[C@@H](C)CN([C@H](C)CO)C(=O)c2cc(NC(=O)Nc3ccc(C(F)(F)F)cc3)ccc2O1`?
EWS-Fli inh: -13.5; PGC1a acetyl inh: -3.0; INS-1E GSIS act: 9.1; PAX8 inh HTS: 77.3*; HIV Env fusion: 21.6[16.7 µM]; CFTR F508del cor: -2.5

Results for CC1(C)OC(=O)C2=C(C[C@@H](CCc3ccccc3)O[C@@H]2c2ccc(F)cc2)O1 ?
EWS-Fli inh: 0.3; INS-1E GSIS act: -34.5; PAX8 inh HTS: 12.2; HIV Env fusion: 1.6; CFTR F508del cor: 2.1

What do the screens show for `O=S(=O)(NC[C@@H]1CC[C@@H]2[C@@H](CN2Cc2ccccc2C(F)(F)F)O1)c1ccccc1`?
EWS-Fli inh: -2.0; PGC1a acetyl inh: -0.4; PAX8 inh HTS: -25.2; HIV Env fusion: 13.1[16.7 µM]; CFTR F508del cor: -0.6

Results for Cc1ccccc1S(=O)(=O)N1C[C@@H](O)COC[C@@H]2O[C@H](CC(=O)N3CCOCC3)CC[C@H]21 ?
EWS-Fli inh: 0.4; PGC1a acetyl inh: 6.9; INS-1E GSIS act: -2.2; PAX8 inh HTS: -15.0; CFTR F508del cor: 0.6

What do the screens show for `CCOc1ccc(CCNS(=O)(=O)c2cn(C)cn2)cc1OCC`?
PGC1a acetyl inh: 5.1; INS-1E GSIS act: 60.0*; PAX8 inh HTS: 1.7; HIV Env fusion: -16.3; CFTR F508del cor: 2.4

Results for CO[C@H]1CN(C)C(=O)c2ccc(NC(=O)c3cnccn3)cc2OC[C@@H](C)N(CC2CC2)C[C@H]1C ?
PGC1a acetyl inh: 11.5; INS-1E GSIS act: 11.3; PAX8 inh HTS: -5.8; CFTR F508del cor: -1.3

Results for C[C@H]1CN([C@@H](C)CO)C(=O)Cc2cc(NC(=O)Nc3cccc4ccccc34)ccc2O[C@H]1CN(C)S(=O)(=O)c1ccc(F)cc1 ?
EWS-Fli inh: 6.1; PGC1a acetyl inh: 2.3; INS-1E GSIS act: -1.8; PAX8 inh HTS: 24.7; HIV Env fusion: 58.9*[16.7 µM]; CFTR F508del cor: 1.0

How did Cc1ccc(C(=O)CNc2ccc(Cl)cc2)cc1 do in these assays?
EWS-Fli inh: -10.8; INS-1E GSIS act: 4.4; PAX8 inh HTS: -17.1; HIV Env fusion: -7.2; CFTR F508del cor: 12.5*

How did Cc1nn(C(=O)c2cccc([N+](=O)[O-])c2)c(C)c1Cl do in these assays?
EWS-Fli inh: 2.2; INS-1E GSIS act: 62.8*; PAX8 inh HTS: 12.3; HIV Env fusion: -17.8; CFTR F508del cor: -1.7

How did CN(C[C@H](Cc1ccccc1)N(C[C@H](c1ccccc1)N(CCc1ccccc1)N=O)N=O)N=O do in these assays?
EWS-Fli inh: 4.0; INS-1E GSIS act: -26.9; PAX8 inh HTS: 18.4; HIV Env fusion: 73.5*; CFTR F508del cor: -0.9

How did CCCNC(=O)c1ccc2c(=O)c(O)c(-c3cccc(Br)c3)[nH]c2c1 do in these assays?
EWS-Fli inh: 11.1; INS-1E GSIS act: -3.1; PAX8 inh HTS: 34.9; HIV Env fusion: 23.9; CFTR F508del cor: 8.4*

Results for Cc1ccc(S(=O)(=O)Oc2ccccc2-c2ccccc2)cc1 ?
EWS-Fli inh: 37.7; PGC1a acetyl inh: -14.3; PAX8 inh HTS: 29.4; HIV Env fusion: 60.4*; CFTR F508del cor: 1.7

Results for CC(C)c1ccc(NC(=O)C2=CC=CN3CCS(=O)(=O)N=C23)cc1 ?
EWS-Fli inh: -38.9; INS-1E GSIS act: 50.3*; PAX8 inh HTS: -37.1; HIV Env fusion: -26.8; CFTR F508del cor: -0.7

How did CC=Cc1ccc2n(c1=O)C[C@H]1[C@H](CO)[C@@H](C(=O)NCCC)N(CC3CCCC3)[C@@H]21 (mixture of isomers) do in these assays?
EWS-Fli inh: 7.8; PGC1a acetyl inh: 10.6; INS-1E GSIS act: -2.4; PAX8 inh HTS: -7.0; CFTR F508del cor: 3.0

Results for CCN(CCNC(=O)C1CCN(Cc2nc(-c3ccc(Cl)cc3)oc2C)CC1)c1ccccc1 ?
PGC1a acetyl inh: 1.9; PAX8 inh HTS: 15.7; HIV Env fusion: 7.7

Results for CCOC(=O)c1c(N)sc2c1CCCC2 ?
PGC1a acetyl inh: -1.6; HIV Env fusion: -10.1

Results for COc1ccccc1Oc1ccc2c(c1)C(=O)N(c1ccc(C)cc1)C2=O ?
PGC1a acetyl inh: 103.7*; INS-1E GSIS act: 56.8

What do the screens show for `C[C@@H]1CN([C@H](C)CO)C(=O)c2cc(NC(=O)Nc3ccc(F)cc3)ccc2O[C@H]1CN(C)Cc1ccc(C(F)(F)F)cc1`?
EWS-Fli inh: 7.7; PGC1a acetyl inh: -9.0; INS-1E GSIS act: -23.6; PAX8 inh HTS: 68.1*; CFTR F508del cor: -1.4

What do the screens show for `CCNC(=O)C(Sc1ccccc1)c1ccccc1` (configuration not stated)?
PGC1a acetyl inh: -24.3; PAX8 inh HTS: -9.8; HIV Env fusion: -28.9

Results for COc1ccc(C(C)=O)cc1OCc1ccccc1 ?
EWS-Fli inh: -7.2; INS-1E GSIS act: 22.8; PAX8 inh HTS: -9.3; HIV Env fusion: 16.2; CFTR F508del cor: 3.1

Results for Cc1[nH]nc2c1C1(C(=O)N(Cc3ccc(Cl)cc3)c3ccccc31)C(C#N)=C(N)O2 (configuration not stated) ?
PGC1a acetyl inh: -3.1; HIV Env fusion: 85.2*

What do the screens show for `CCCNC(=O)N(C)C[C@H]1[C@H](c2ccccc2)[C@@H](CO)N1C(=O)c1ccccc1`?
EWS-Fli inh: 1.5; PGC1a acetyl inh: 1.9; INS-1E GSIS act: 0.6; PAX8 inh HTS: -10.8; CFTR F508del cor: 1.5

How did CCC(=O)Nc1ccc2c(c1)C(=O)N(C)[C@H]1CC[C@H](CC(=O)NCc3ccccc3)O[C@H]1CO2 do in these assays?
EWS-Fli inh: -8.1; PGC1a acetyl inh: 3.5; INS-1E GSIS act: -4.6; PAX8 inh HTS: 8.8; HIV Env fusion: -12.3[16.7 µM]; CFTR F508del cor: 0.7

Results for Cc1ccsc1/C=N\Nc1cn[nH]c(=O)c1Cl ?
EWS-Fli inh: -22.1; PGC1a acetyl inh: -8.0; INS-1E GSIS act: 16.4; PAX8 inh HTS: -41.6; HIV Env fusion: 56.0*; CFTR F508del cor: 4.6

What do the screens show for `CCCCNC(=O)N(O)C1N(/N=C/c2cccs2)C(=S)SC1(C)C` (configuration not stated)?
EWS-Fli inh: 5.9; INS-1E GSIS act: 4.7; PAX8 inh HTS: 5.2; HIV Env fusion: 66.9*; CFTR F508del cor: -1.4
